The panel holds about 83,000 compounds, 20% with a hit somewhere; the sample as a whole holds those more often.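 Cell lines were cultured in 96-well plates, exposed to a single compound concentration, and assessed for percent growth 48 hours later.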 Unmarked numbers belong to inactive results. Active and inactive are the calls of the source. The calls were made as follows: active = growth percent below 10; inactive = the rest.
Tests used:
Test in all cases: NCI-60 one-dose screen, 48 h (100 = growth as untreated, 0 = no growth, -100 = all killed)
[1] = system: SK-MEL-2 melanoma; conditions: 10 µM unless noted
[2] = system: EKVX NSCLC; conditions: 10 µM unless noted
[3] = system: SN12C renal; conditions: 10 µM unless noted
[4] = system: UO-31 renal; conditions: 10 µM unless noted
[5] = system: TK-10 renal; conditions: 10 µM unless noted
[6] = system: ACHN renal; conditions: 10 µM unless noted
[7] = system: A498 renal; conditions: 10 µM
[8] = system: HL-60(TB) leukemia; conditions: 10 µM unless noted
[9] = system: CCRF-CEM leukemia; conditions: 10 µM unless noted
[10] = system: MOLT-4 leukemia; conditions: 10 µM unless noted
[11] = system: SR leukemia; conditions: 10 µM unless noted
[12] = system: RPMI-8226 leukemia; conditions: 10 µM unless noted
[13] = system: OVCAR-8 ovarian; conditions: 10 µM unless noted
[14] = system: OVCAR-5 ovarian; conditions: 10 µM unless noted
[15] = system: OVCAR-4 ovarian; conditions: 10 µM unless noted
[16] = system: SK-OV-3 ovarian; conditions: 10 µM unless noted
[17] = system: IGROV1 ovarian; conditions: 10 µM unless noted
[18] = system: OVCAR-3 ovarian; conditions: 10 µM unless noted
[19] = system: HS 578T breast; conditions: 10 µM unless noted
[20] = system: CAKI-1 renal; conditions: 10 µM unless noted

SMILES | growth [1] | growth [2] | growth [3] [%] | growth [4] | growth [5] | growth [6] | growth [7] | growth [8] | growth [9] | growth [10] | growth [11] | growth [12] | growth [13] | growth [14] | growth [15] | growth [16] | growth [17] | growth [18] | growth [19] | growth [20] [%]
CCOP(=O)(NC[C@H]1O[C@](O)(CO)[C@@H](O)[C@@H]1O)OCC | 98.4% | 91.4% | 100 | 69.9% | 97.2% | 103% | 99.9% | 101% | 101% | 95.9% | 97.1% | 101% | 103% | 112% | 103% | 87.6% | 94.5% | 103% | 96.4% | –
O=[N+]([O-])/C=C\c1ccc(Cl)c(Cl)c1 | 84% | 91.8% | 77.5 | 35.4% | 82.7% | 78.4% | – | – | 33.6% | 37.1% | 7.87% (active) | – | 66.1% | 106% | 84.4% | 96.4% | 92.7% | 44.6% | 17% | 84.7
CC(=O)O[C@H](C[C@H](C(C)C)N(C)C(=O)[C@@H](NC(=O)[C@H]1CCCCN1C)C(C)C)c1nc(C(=O)N[C@@H](Cc2ccccc2)C[C@H](C)C(=O)O)c(C(C)C)s1 | 23.6% | 39.3% | 16.6 | 41.5% | 61.6% | 27.3% | -8.17% (active) | -41.4% (active) | 3.84% (active) | 7.85% (active) | 7.04% (active) | 17.4% | 6.46% (active) | 39.1% | 46.9% | 27% | 20.6% | -28.1% (active) | 17% | –
COc1ccc(C(=O)c2cc(OC)c(OC)c(OC)c2)cc1OC(C)=O | 47.8% | 68.7% | 29.5 | 39.6% | 74.8% | 36.7% | 49.8% | -37.1% (active) | 13.8% | 13.9% | 11.9% | 20.4% | 15.6% | 57.9% | 57.7% | 24.2% | 25.6% | 5.13% (active) | 44.3% | –
CC(=O)OC[C@]1(C)C=C2C(=O)[C@](C)(O)C3(CC3)C(C)=C2[C@H]1OC(=O)N(C)CCN(C)C(=O)OC(C)(C)C | -74.3% (active) | -7.18% (active) | 14.2 | -48.5% (active) | -8.19% (active) | -8.88% (active) | -10.8% (active) | -37% (active) | 19.9% | 10.5% | 14% | 32.9% | -12% (active) | 3.2% (active) | -2.23% (active) | 1.41% (active) | 1.75% (active) | -8.01% (active) | 17.5% | –
COC(=O)[C@@]1(C)CC[C@]2(C)CC[C@]3(C)C4=CC(=O)c5c(cc(O)c(O)c5C)[C@]4(C)CC[C@@]3(C)[C@@H]2C1 | 71.6% | 71.7% | 61.7 | 50.6% | 68.9% | 53.3% | 57.1% | 38.4% | 26.9% | 18.3% | 51.2% | 27% | 60.4% | 119% | 47.4% | 58.3% | 50.8% | 47.9% | 79.5% | –
COc1ccc(N(CC(=O)NCCC[Te]c2ccccc2)C(=O)CNC(=O)OC(C)(C)C)cc1 | 80% | -5.01% (active) | 18.7 | -3.8% (active) | 76.1% | 83.9% | -16% (active) | 3.6% (active) | 14% | 12.1% | 12.7% | 13% | 9.87% (active) | 22% | 118% | -7.96% (active) | 4.89% (active) | 103% | 11.7% | –
COC(=O)CCC1=C(C)c2cc3[n-]c(cc4nc(cc5[n-]c(cc1n2)c(CCC(=O)OC)c5C)C=C4C)cc3C.[Cd+2] | 32.4% | 62.2% | 71.2 | 71.7% | 33.4% | 67.9% | – | – | – | – | – | -1.53% (active) | 68.7% | 103% | 37.7% | 83.5% | 35.1% | -58.1% (active) | 39.8% | 63.3
CC(=O)O[C@H](C[C@H](C(C)C)N(C)C(=O)[C@@H](NC(=O)[C@H]1CCCCN1C)C(C)(C)C)c1nc(C(=O)N[C@@H](Cc2ccccc2)C[C@H](C)C(=O)O)cs1 | 21.8% | 39.7% | 17.9 | 43% | 52.6% | 29% | -6.47% (active) | -26% (active) | 1.05% (active) | 6.26% (active) | 2.59% (active) | 16.8% | 8.74% (active) | 32% | 41.6% | 28.6% | 18.9% | -14.6% (active) | 16.7% | –
C[C@@]12CC=C3c4nc(Nc5cccc(O)c5)sc4CC[C@]3(C)[C@H]1CC[C@]1(C)C(=O)CC[C@@H]21 | 29.1% | 71.4% | 46.5 | 22.2% | 10.2% | 5.12% (active) | – | – | 13% | 5.52% (active) | 3.61% (active) | -13.6% (active) | – | 110% | 52.1% | 37.3% | -12.1% (active) | -3.79% (active) | 7.41% (active) | 37.1
O=[N+]([O-])c1c(Br)sc(Br)c1[N+](=O)[O-] | -20.9% (active) | 72.5% | 30 | -65.7% (active) | -78.3% (active) | -56.4% (active) | 111% | -11.2% (active) | -18.9% (active) | -3.6% (active) | -5.81% (active) | 16.7% | 5.21% (active) | 76.3% | 30.9% | 98.7% | 3.28% (active) | -62.4% (active) | – | –
Nc1ccc(Cl)cc1 | 95.7% | 95.7% | 95.3 | 94.9% | 92.3% | 108% | 103% | 95% | 98.2% | 94.3% | 102% | 98.9% | 97.4% | 100% | 106% | 92% | 105% | 112% | – | –
Fc1ccc2c(c1)c(-c1nc(-c3c[nH]c4ncccc34)cs1)cn2CCN1CCOCC1 | 67.4% | 32.8% | 65.8 | 25.5% | 64.1% | 48.3% | 74.1% | 48.1% | 35.2% | 35.4% | 39.7% | 29% | 33.5% | 89.8% | 44.7% | 87.2% | 21.5% | 59.5% | 53.8% | –
CCc1ccccc1[C@@H]1C[C@]2(C)CCO[C@@H]2OO1 | 115% | 105% | 98.7 | 91.5% | 96.9% | 104% | 102% | 109% | 94.1% | 105% | 102% | 100% | 96% | 109% | 96.3% | 107% | 108% | 113% | 101% | –
Cn1cc(-c2csc(-c3cn(CCCCN4CCCCC4)c4ccc(F)cc34)n2)c2cccnc21 | 97.4% | 89% | 75.7 | 20.6% | 106% | 54.6% | 81.5% | -0.887% (active) | -60.5% (active) | -62% (active) | -44.9% (active) | 1.18% (active) | 91.8% | 103% | 87% | 100% | 71.7% | 87.7% | 67.9% | –
COC(=O)[C@@H](C)C[C@H](Cc1cn(C)c2ccccc12)NC(=O)c1csc([C@@H](C[C@H](C(C)C)N(C)C(=O)[C@@H](NC(=O)[C@H]2CCCCN2C)C(C)C)OC(C)=O)n1 | 39% | 46.4% | 23.5 | 34.1% | 28.1% | 18.8% | -1.42% (active) | -39.1% (active) | 10.8% | 12.8% | 13.2% | 10.5% | 30.1% | 48.7% | 50.5% | 26.8% | 26.3% | -11% (active) | 22.7% | –

From PubChem BioAssay (NCI)
